From ChEMBL document CHEMBL4513216, “Probing the Open Global Health Chemical Diversity Library for Multistage-Active Starting Points for Next-Generation Antimalarials” (ACS Infect Dis, 2020) come the findings set out here.

Hit rate of the full screen: of about 69,000 compounds, about 8,600 (12%) showed an effect of 50% or more. The list comes from a sample in which strong results are over-represented; it also holds similar structures and randomly drawn compounds.

This assay concerns Plasmodium berghei. Nature of the assay: Screen against P. berghei liver stage (PbLuc), transformed with Luciferase, at 10uM. As to conditions: tested at 10 uM. It counts as functional, HepG2.
`O=S1(=O)c2ccccc2C(O)CN1CCO` (stereo not drawn): the INHIBITION came to -5.77%.
The same measure for `Cc1ccc(NC2CCN(C(=O)c3cc(C)no3)CC2)nn1`: -25.85%; for `COc1cccc(-c2ccc(CNC(=O)c3ccc(=O)n(C)c3)cc2)c1`: 72.3%.
As for `Cc1noc2ncc(S(=O)(=O)N3CCCC(C)(C)CC3)cc12`, the figure is 36.1%.
Consider `CO[C@H]1CN(S(=O)(=O)c2ccc(C)cc2)C[C@@]12CCCO2`, for which the INHIBITION stood at 16.5%.
As for `O=c1[nH]nc2nc(N3CCSCC3)ccn12`, the figure is 9.96%.
The same measure for `COC1CCN(c2ccc(F)cc2CN(C)S(C)(=O)=O)CC1`: 4.52%; for `CCc1nnc(Nc2cc(C)nc(C3CCN(c4cnccn4)C3)n2)s1` (stereo not drawn): 32.3%.
The same measure for `CCC(C)CS(=O)(=O)NC(=O)C1CC1` (stereo not drawn): 2.39%; for `O=C(CN1CCC(c2ccnn2CCO)CC1)NC1CCCC1`: -11.4%.
With `COCCNC(=O)c1cc(S(=O)(=O)N2CCCC2)cs1`, the INHIBITION was determined as 10.3%.
In the case of `COc1nc2cc(C)ccc2cc1CN(C)Cc1n[nH]c2c1CCCC2`, the INHIBITION is given as 28.15%.
For `CC(C)NC(=O)c1cccc(Oc2ccc3nncn3n2)c1`, the INHIBITION was 2.84%.
As to `COCCCN1CCN(C(=O)C(c2cccc(F)c2)N(C)C)CC1` (stereo not drawn), the INHIBITION is 50.1%.
The same measure for `CCN(Cc1ccc2c(c1)OCO2)c1ncc(S(N)(=O)=O)s1`: 27.5%; for `O=C1CC2(CCN(Cc3ccco3)C2)CN1c1ccc2c(c1)OCO2` (stereo not drawn): 78.8%.
On to `Cc1ncc(CNC(=O)NC2CCN(C3CCCC3)CC2)s1`, for which the INHIBITION came out at -53.6%.
As for `CCc1nc(C2CCCN2Cc2nnc(C3CCC3)o2)no1` (stereo not drawn), the figure is 41.65%; as for `Cc1cnc(NCC(C)(C)N2CCOCC2)nc1`, 65.7%; as for `CCN(CC)Cc1ccc(C(=O)NC2CCc3cc(Br)ccc32)o1` (stereo not drawn), 36.7%.
The same measure for `CC(=O)N(Cc1ncc(C)o1)C1CCN(Cc2cc(C)on2)C1` (stereo not drawn): -16%.
Turning to `Clc1ccc2cccnc2c1CNC1CCc2ncnn2C1` (stereo not drawn), the INHIBITION is on record as -92.9%.
As for `Cc1nc(CN2CCc3ncnc(C4CC4)c3CC2)cs1`, the figure is 15.9%; as for `Cc1ccc(OC2(C(=O)NC(C)Cc3ccsc3)CCNCC2)cc1` (stereo not drawn), -8.75%; as for `CC(C)c1cc(C(=O)NCC2CCCN(C(C)C)C2)n(C)n1` (stereo not drawn), 34.1%.
The same measure for `CC(C)(C)c1nc(CN2CCOC(Cn3cncn3)C2)cs1` (stereo not drawn): 44.3%.
As for `CN(C)c1cc(CNC(=O)Nc2nccs2)ccn1`, the figure is -0.219%; as for `FC(F)(F)c1cccc(CN2CCOC[C@H](Oc3cccnc3)C2)c1`, 63.8%; as for `CNc1nc2c(c(C(=O)N3CCCC3)n1)CN(C(=O)CCSC)CC2`, -36.6%.
Take `Cc1cc(C(=O)N(C)C)nc(C2(C)CCCN2c2ccnc(C)n2)n1` (stereo not drawn): the INHIBITION is recorded as -41.025%.
As for `O=c1[nH]c(NCCCO)nc2c1C1(CCCC1)Cc1ccccc1-2`, the figure is 64%; as for `CC1CN(CC(=O)Nc2cccnc2)CCN1c1nccs1` (stereo not drawn), 52.7%.
The same measure for `CN(C)CC(=O)N1Cc2nc(C(=O)N3CCCN(C)CC3)oc2C1`: -2.26%.
As for `Cn1c(C(N)=O)cc2c1CN(C(=O)C1CCCN(C3CCCC3)C1)CC2` (stereo not drawn), the figure is 15.5%; as for `Cc1ccc(NC2CCN(C(=O)CCc3c(C)noc3C)CC2)nn1`, 7.12%; as for `Cc1cnc(N2CCC3(CC2)CC3CNC(=O)C2CCC2)nc1` (stereo not drawn), 50.7%.
Turning to `CNc1nc(C)c(C(=O)N2CCCCC2CN2CCCCCC2)s1` (stereo not drawn), the INHIBITION was 50%.
The same measure for `CCCNC(=O)c1ccc(S(=O)(=O)NCC2(O)CCCNC2)cc1` (stereo not drawn): 43.4%.
As for `Cc1ncc2c(n1)CCCC2NC(=O)c1cnn(Cc2ccccc2)c1` (stereo not drawn), the figure is 26.4%; as for `Cc1ccc(C(=O)NCCCNS(C)(=O)=O)cc1-n1cccc1`, 51.3%; as for `CC(C)n1nc(Cn2cccn2)c2c1CN(C1CCOCC1)C2`, -33%.
For the molecule `CCc1nc(N2CCC3(CC2)[C@H](O)C[C@@H]3O)ncc1C`, the INHIBITION amounted to -50.8%.
As for `O=C(c1ccoc1)N1CCCC2(CCC(=O)N2Cc2cccnc2)C1` (stereo not drawn), the figure is 42.3%; as for `CC(C)CCN1C[C@@H]2C[C@H](C(=O)Nc3cccnc3)[C@H](C1)O2`, 41.6%; as for `CN(C)CCN(Cc1ccccn1)Cc1ccnn1C1CCCCO1` (stereo not drawn), 18.3%.
As for `CCN(Cc1ccncc1)C(=O)C(C)n1ccnc1C(C)C` (stereo not drawn), the figure is 10.3%; as for `Cc1cc(C(=O)N2CCCC3(CN(C)C(=O)O3)C2)c2ccc(F)cc2n1` (stereo not drawn), 37.7%.
In the case of `CN(Cc1cc(C2CC2)[nH]n1)C(=O)C(c1cccnc1)N1CCCC1` (stereo not drawn), the INHIBITION is 68.4%.
As for `Cc1ccc(Oc2ncccc2C(=O)N(C)CCCN(C)C)c(C)c1`, the figure is 13.5%; as for `CCn1c(SCC(N)=O)nnc1-c1csc2c1CCCC2`, 25.8%.
The same measure for `O=C(c1cnccn1)N1CCCC(C2=Nc3ccccc3S(=O)(=O)N2)C1` (stereo not drawn): 16.705%; for `CN1CCN(C(=O)c2nc3c(s2)CCCN3C(=O)C2CC2)CC1`: 37.9%; for `O=C(CCn1ccnc1)N1C[C@@H](O)[C@H](Oc2cccc(F)c2)C1`: -31%.
As for `Cc1nnc(CN2CCCC2c2c(C)nn(C)c2Cl)o1` (stereo not drawn), the figure is 16.9%.
Take `Cc1cccn2c(=O)cc(OC(=O)c3ccccc3)nc12`: the INHIBITION was -19.7%.
The same measure for `CNc1cccc(C2CCCN(C(=O)c3ccn(C)n3)C2)n1` (stereo not drawn): 26.3%.
Take `O=C(Cc1csc(-c2ccccc2Cl)n1)NCc1cccc(C(=O)O)c1`: the INHIBITION is reported as 17.1%.
Turning to `Cc1ccc(CCN[C@@H]2c3ccccc3C3(CCNCC3)[C@H]2O)s1`, the INHIBITION turned out to be 54.4%.
